Screening data from PubChem.
HT1080 IDH1KD tx: kills HT-1080 cells with IDH1 knockdown; HT-1080 IDH1 knockdown viability, ATP luminescence, 48 h; Potency, µM (highest dose often 46.1 µM), inactives show top-dose activity, negative = toxicity, most hits filed as cytotoxic; 2% of 360,000 active;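 also: potency is read from the fitted curve at half-maximal effect; 0% = DMSO wells and -100% = cell-free medium wells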
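Cytotoxicity counter-line: IDH1KD HT-1080, 48 h, CellTiter-Glo. Curves classed by r2, magnitude and activity.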
DT40 TDP1 no CPT: qHTS for Inhibitors of human tyrosyl-DNA phosphodiesterase 1 (TDP1): qHTS in cells in absence of CPT. DT40 Tdp1-/- hTDP1 cells, no CPT, ATP luminescence, 48 h. 15% of 420,000 active. Potency, µM (titrated, usually from 46.2 µM), for the others: at the highest dose activity change, negative = growth inhibition, hits mostly inhibitors; also: potency is read from the fitted curve at half-maximal effect; nearly all actives have a fitted effect of over 55% in size
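No-CPT arm: Tdp1-/-;hTDP1 DT40 cells (400/well) plus compounds, incubated ≥48 hr at 37 °C. Readout CellTiter-Glo luminescence.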
HT1080NT lethal: kills 2HG-producing HT-1080-NT fibrosarcoma cells; Potency, µM (titrated, usually from 46.1 µM), for the others: at the top dose activity, negative = less viability, actives largely listed as cytotoxic; AID 686970; 1.6% of 360,000 active; HT-1080-NT fibrosarcoma viability, CellTiter-Glo ATP luminescence, 48 h;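 also: NT is the 2HG producing partner of a matched IDH1 knockdown line; potency is read from the fitted curve at half-maximal effect; 0% = DMSO-treated cells and -100% = media-only wells without cells; nearly all actives have a fitted effect of over 55% in size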
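HT-1080-NT fibrosarcoma cells (2HG-overproducing), 750 cells/well in RPMI with 5% FBS, dosed after 2 h and incubated 48 h at 37C. CellTiter-Glo luminescence normalized to DMSO and no-cell wells; concentration-response curves fitted and classed.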
DT40 TDP1 CPT: growth inhibition of DT40 Tdp1-/-;hTDP1 cells with camptothecin (screen for TDP1 inhibitors). chicken DT40 Tdp1-/-;hTDP1 cells + 20 nM CPT, ATP luminescence, 48 h. Potency, µM (highest dose often 46.2 µM), inactives show at the highest dose activity change, negative = growth inhibition, usual class: inhibitors. 12% of 420,000 active. AID 686979; also: potency is read from the fitted curve at half-maximal effect; nearly all actives have a fitted effect of over 55% in size
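Chicken DT40 Tdp1-/- cells complemented with human TDP1, 400 cells/well, exposed to compounds plus 20 nM camptothecin for at least 48 h at 37 C; viability read as ATP content by CellTiter-Glo luminescence.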
IL1B secr inh: inhibitors of inflammasome signaling (IL-1 beta secretion); THP-1 LPS/ATP IL-1B secretion, AlphaLISA, 16 h; active compounds read low; activity change, % at 57.5 µM; 4.7% of 360,000 active; AID 743279; in the data active = activity change below about -50%; inconclusive = mostly about -30% to -49%
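THP-1 cells pretreated 1 hr with compounds (up to 57.5 uM final), then stimulated with LPS (250 ng/mL final) plus ATP (1.25 mM final); secreted IL-1B measured by AlphaLISA after 16 hr, decreased signal indicating inhibition.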
* = called active by the depositor; u = inconclusive; x = no result shown; ! = repeats disagree; [ ] = remark or other dose. Only some compounds are listed: those with a hit (about 19% of all), similar ones and a draw of the others. Unless noted, calls follow the shape of the dose curve; as a rule, active = well fitted curve in the direction sought with a large enough effect; inconclusive = small, poorly fitted or top-dose-only effect, or another doubt; inactive = no such curve, though single readings can be large; an effect the other way counts as inactive or inconclusive. Unless noted, % is scaled to controls: 0 for no effect and ±100 for the full control effect.

SMILES | HT1080 IDH1KD tx | DT40 TDP1 no CPT | HT1080NT lethal | DT40 TDP1 CPT | IL1B secr inh
OC1(c2ccccc2)CC(c2ccccc2)c2ccccc2O1 (stereo unspecified) | u | u | u | -25% | -99*
Cn1nnnc1NCc1cccc(Cl)c1Cl | 7% | 9% | 1% | -17% | -10
NC(=O)c1cccc2c1-c1ccccc1/C2=N/NC(N)=S | 8% | u | 0% | 15% | -5
O=C(CSc1nc2ncccc2[nH]1)NCCc1ccccc1 | 8% | 6% | 5% | 1% | -10
CC1CCc2nc(NC(=O)Nc3ccc4c(c3)OCO4)sc2C1 (stereo unspecified) | u | u | -20% | u | -75*
C[C@H](CO)N1C[C@H](C)[C@@H](CN(C)Cc2cccnc2)Oc2cc(-c3cccnc3)ccc2S1(=O)=O | 11% | -28% | 4% | -20% | -21
Nc1ccc(Oc2ccc(F)cc2)nc1 | 3% | 12% | 0% | 11% | 15
COc1cccc(CNC(=O)c2cccnc2Sc2ccccc2)c1 | 0% | 12% | 9% | -3% | u
O=C(Nc1ccccc1)N1CC[C@@]2(CCCN(C(=O)c3ccco3)C2)C1 | x | -13% | x | 2% | x
CCCCCn1c(=O)[nH]c2cc(C(=O)N3CCN(c4ccccc4F)CC3)ccc2c1=O | -4% | 15µM* | -1% | u | 28
CC(C)C1C(=O)Nc2ccc(S(=O)(=O)NCCc3ccc(Cl)cc3)cc21 (stereo unspecified) | x | 23µM* | x | u | x
Cc1ccc(CNS(=O)(=O)c2ccc(C(F)(F)F)cc2)n1C | -5% | -6% | 0% | -1% | u
Cc1ccc(C(=O)C(C)OC(=O)Cn2c(C)csc2=O)cc1 (stereo unspecified) | 10% | 16% | 0% | 20% | -8
Cc1ccc2nc(NNC(=O)c3ccc(S(=O)(=O)N4CCc5ccccc5C4)cc3)sc2c1 | 4.6µM* | 5.2µM* | u | 2.9µM* | 150
Cc1ccc(C(=O)N/C(=C/c2cccnc2)C(=O)N2CCCCCC2)cc1 | 15% | 10% | 18% | 6% | -2
Cc1ccc(C(=O)N2CCC3CC2c2cc(-c4ccc5c(c4)OCO5)ccc23)cc1 (stereo unspecified) | -12% | 13µM* | -16% | 16µM* | 3
Cc1ccc(S(=O)(=O)NCc2ccc(C(=O)NCCN(Cc3ccccc3)C(C)C)cc2)cc1 | u | 16µM* | u | u | -66*
O=C(C1CC(=O)N(c2ccccc2)C1)N1CCCCCC1 (stereo unspecified) | 18% | 8% | 15% | -6% | -26
CCCN(CCC)CC(O)CN(c1ccccc1)S(=O)(=O)c1ccc(C)cc1 (stereo unspecified) | -7% | u | -10% | u | -24
Oc1ccc2ccccc2c1CNc1ccccc1 | -17% | u | 3% | u | -29
O=S(=O)(c1ccccc1)c1nnn2c1nc(NCc1ccccc1)c1cc(Cl)ccc12 | x | u | x | 18µM* | x
Cc1ccccc1NC(=O)c1c(NC(=O)c2ccccc2)sc2c1CCC2 | x | -11% | x | -1% | x
CC(C(=O)NC1C=CS(=O)(=O)C1)N1C(=O)/C(=C/c2cccc(Cl)c2)SC1=S (stereo unspecified) | u | -16% | u | 16µM* | -68*
CC(=O)NCCC(=O)N1CCc2c([nH]c3ccccc23)C1c1cccc(Cl)c1 (stereo unspecified) | -27% | 15µM* | u | u | 0
O=C(NNS(=O)(=O)c1ccc(F)cc1)c1cc(Cl)ccc1O | -1% | u | -1% | -17% | 1
SMILES | HT1080 IDH1KD tx | DT40 TDP1 no CPT | HT1080NT lethal | DT40 TDP1 CPT | IL1B secr inh
Cc1ccc(CN(C(=O)c2csnn2)C(C(=O)NC2CCCC2)c2cccnc2)cc1 (stereo unspecified) | 0% | -10% | -1% | -17% | -17
COc1ccc(CC(=O)N(c2ccccc2)c2nc(C)cs2)cc1 | -4% | 13µM* | -6% | 18µM* | u
Nc1cc(Cl)nc(N/N=C/c2c(O)ccc3ccccc23)n1 | u | 16µM* | u | u | 71
CCOc1ccc(CCNC(=O)c2nn(C)c3c2CSc2ccc(C)cc2-3)cc1OCC | x | 13µM* | x | u | x
CC1(C(=O)NCc2cccc(Cl)c2)Cc2c(-c3ccc(C(N)=O)cc3)ccnc2O1 (stereo unspecified) | -24% | u | -21% | -27% | -16
CC(O)CNc1ncnc2nc[nH]c12 (stereo unspecified) | 14% | -7% | 25% | -3% | 9
COc1ccc(C2CCCN2C(=S)Nc2ccc(C)cc2Cl)cc1OC (stereo unspecified) | -7% | 16µM* | -28% | u | -20
COc1cccc(-c2ccc3c(c2)O[C@H](CN(C)C(=O)c2ccccc2F)[C@H](C)CN([C@H](C)CO)S3(=O)=O)c1 | -11% | 21µM* | 8% | u | -29
COCCn1c(C)cc(C(=O)CN2C(=O)C(=O)N(CCC3=CCCCC3)C2=O)c1C | 0% | u | 4% | -24% | 25
O=C(CCC(=O)Nc1cccc([N+](=O)[O-])c1)N/N=C/c1cccs1 | -10% | 4% | -19% | -6% | 21
Cc1cc(O)c(C(=O)/C=C/c2cccc([N+](=O)[O-])c2)c(=O)o1 | 16% | u | 1% | u | -3
COc1cc2nc3n(c(=O)c2cc1OC)-c1cc2ccccc2cc1C(=O)NC3CC(C)C (stereo unspecified) | u | u | -15% | u | -9
Cc1ccccc1CNC(=O)CN(c1ccccc1Cl)S(C)(=O)=O | 0% | -6% | 10% | -13% | 0
Cc1ccc2nc(N(CCCN(C)C)C(=O)c3ccc(S(=O)(=O)N4CCCCCC4)cc3)sc2c1 | 18µM* | u | u | u | x
CC1(C)SC(=S)N(NC(=O)Nc2cccc3ccccc23)C1N(O)C(=O)Nc1ccccc1 (stereo unspecified) | u | 16µM* | u | u | -25
COc1ccccc1-n1c(/C=C/c2c(C)n(C)c3ccccc23)nc2ccccc2c1=O | x | 3.7µM* | x | u | x
O=C(NCc1ccncc1)c1cccc(S(=O)(=O)NCc2ccccc2)c1 | 7% | 0% | 1% | -4% | 18
Cc1ccccc1Nc1cc(C(=O)NC2CCCC2)c2ccccc2n1 | x | -19% | x | -26% | x
O=C(CCC(=O)N1CCSc2ccccc21)Nc1ccc(Cl)cc1 | x | 21µM* | x | 15µM* | x
Cc1cccc(C(=O)OCC(=O)N(C)CC(=O)Nc2ccc(Cl)c(C(F)(F)F)c2)c1 | 2% | u | 4% | 15µM* | 0
COc1ccc(CN2CCOc3ccc(CN4CCC(Oc5cccnc5)CC4)cc3C2)cc1C | x | u | x | -10%[9.04 µM] | x
